# Assay results from PubChem BioAssay AID652105 (National Center for Advancing Translational Sciences (NCATS), 2013).
# In all, about 330,000 compounds went through this assay and about 4,100 (1.2%) were called active. Roughly 2% stayed inconclusive and do not appear here. Many of the other results were omitted from the sample, so actives are more common in it than they were. Unmarked numbers belong to inactive results. Rule for the calls: active = max response of -50% or lower; inconclusive = between -30% and -50%; inactive = -30% or higher.
# Biological target: Phosphatidylinositol 5-phosphate 4-kinase type-2 alpha (Homo sapiens) (UniProt P48426)
# Sequence (P48426 whole entry, looked up): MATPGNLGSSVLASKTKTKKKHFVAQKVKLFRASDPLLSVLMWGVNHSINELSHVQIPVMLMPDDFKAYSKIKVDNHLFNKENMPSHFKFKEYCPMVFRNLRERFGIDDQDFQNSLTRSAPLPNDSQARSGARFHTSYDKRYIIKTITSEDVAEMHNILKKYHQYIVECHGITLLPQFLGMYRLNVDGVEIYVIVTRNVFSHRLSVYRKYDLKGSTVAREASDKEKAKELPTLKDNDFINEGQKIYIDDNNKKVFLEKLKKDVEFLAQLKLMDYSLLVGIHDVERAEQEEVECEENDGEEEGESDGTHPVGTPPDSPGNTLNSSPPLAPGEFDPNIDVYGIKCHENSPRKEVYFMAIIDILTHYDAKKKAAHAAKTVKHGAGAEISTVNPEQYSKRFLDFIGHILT
# Test: qHTS for Inhibitors of phosphatidylinositol 5-phosphate 4-kinase (PI5P4K); note: value at the top dose of about 77 µM
# Conditions: PI5P4Kalpha enzyme, ADP-Glo luminescence, 60 min; stronger effect = lower value
# How it was run: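 Luminescence from ADP-Glo served as readout of PI5P4Kalpha activity in a qHTS format. Reaction: enzyme, substrate, compound, ATP at 5 microM final, 60 min at RT.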
# % is set by controls: 0 for no effect and ±100 for the full control effect.
row,SMILES,max response
1,CC(C)c1ccc(Nc2nnc(SCC(=O)c3nnc(-c4ccccc4)o3)s2)cc1,-79.1% (active)
2,COC(=O)/C=C\C(=O)Nc1cccc([N+](=O)[O-])c1,-26.6%
3,Cc1ccc(N2NC(=O)/C(=C/C=C/c3ccco3)C2=O)cc1C,-13.7%
4,CC(C)C[C@@H]1Cc2[nH][nH]c(=O)c2[C@H](CCc2ccccc2)O1,19.9%
5,COc1ccc(C(C)(NC(C)=O)c2nc(-c3ccc(S(C)(=O)=O)cc3)cs2)cc1 (stereo unspecified),-2.22%
6,CC(C)CCNC(=O)c1[nH]c(C(F)(F)F)nc1-c1ccccc1,-8.89%
7,COc1cc(/C=N/NC(=O)c2ccc(N3CCCC3=O)cc2)ccc1O,0.256%
8,CC(C)Cn1cc(-c2cncc3nccn23)cn1,1.47%
9,Cc1cc(C(=O)N/N=C/c2ccc(O)c([N+](=O)[O-])c2)c(C)n1-c1ccc(F)cc1,-71% (active)
10,Cc1sc2nc(CSCC(=O)Nc3c(Cl)cccc3Cl)[nH]c(=O)c2c1C,1.38%
11,CC(C)CN1C(=O)CN(S(C)(=O)=O)CC1(C)C(=O)NCc1ccccc1 (stereo unspecified),-3.28%
12,COc1c(O)cc2oc(-c3ccc(O)c(O)c3)cc(=O)c2c1O,-59.1% (active)
13,CN1OC[C@@H]2CN(C(=O)c3cccnc3)[C@H](c3ccc(N4CCCCC4)cc3)C[C@@H]21,-1.25%
14,CC1=C(C(=O)N(C(C)C)C(C)C)CC(CC(=O)NCCCCc2ccccc2)C(=O)N1CCC1=CCCCC1 (stereo unspecified),-0.015%
15,CCOc1ccc(NC(=O)CCNC(=O)c2ccc(Br)cc2)cc1,-0.675%
16,O=C(Nc1ccc(F)cc1)C(CCc1ccccc1)N1CCN(CC(=O)N2CCCC2)CC1 (stereo unspecified),-9.87%
17,COC(=O)c1ccc2nc(-c3ccccc3)c(Cc3ccc(OC)cc3C)n2c1,-3.87%
18,COC(=O)c1ccc2nc(-c3ccc(Cl)cc3)c(Cc3cccc(F)c3)n2c1,7.01%
19,CCc1c(C)[nH]c(=S)c(C#N)c1C,-67.1% (active)
20,C#Cc1ccc(NC(=O)C2(C)CCN2C(=O)Cc2ccc(-c3ccccc3)cc2)cc1 (stereo unspecified),26.3%
21,COc1ccc(C(O)C(O)(C(=O)OC(C)C)c2ccc(C)cc2)cc1 (stereo unspecified),-0.92%

row,SMILES,max response
1,COc1ccc(N2C(=O)CC(Nc3ccc(F)cc3)C2=O)c([N+](=O)[O-])c1 (stereo unspecified),-6.93%
2,CN(C)C(=O)c1cccc(-c2cnc3c(NC=O)cc(-c4ccc(F)cc4)cn23)c1,-50.2% (active)
3,O=C(N/N=C/c1cc(Cl)cc([N+](=O)[O-])c1O)C(O)(c1ccccc1)c1ccccc1,3.34%
4,COc1ccc(-c2cc3ccc(OCc4nn[nH]n4)cc3oc2=O)cc1,-28.7%
5,Nc1nc(CSc2nnnn2-c2ccccc2)nc(Nc2ccccc2)n1,2.21%
6,CCCC(=O)N1CCC1(C)C(=O)NCc1ccc(C(C)C)cc1 (stereo unspecified),-1.03%
7,CCCCn1nnnc1C(c1cccc(OC)c1OC)N1CCN(C/C=C/c2ccccc2)CC1 (stereo unspecified),0.353%
8,Cc1ccc(/C=C/C(=O)Nc2ccc([N+](=O)[O-])c(NC(=O)/C=C/c3ccc(C)o3)c2)o1,-71.8% (active)
9,CCCCc1c(-c2ccc(Cl)cc2)ncn1CCc1ccccc1OC,19%
10,O=C(COC(=O)c1cc(S(=O)(=O)N2CCCCC2)ccc1Cl)NCc1ccco1,-24.6%
11,Cc1ccc(CSc2nc(-c3ccccc3)c(C#N)c(=O)[nH]2)cc1,-3.14%
12,CCCCC[C@H](C)N1C[C@@H](COCc2ccccc2)Oc2cc(N3CCC[C@@H]3CO)ccc2S1(=O)=O,11.7%
13,Cn1c(SCC(=O)Nc2ccc(Cl)cc2)nc(O)cc1=O,-57.1% (active)
14,Cc1cc(O)ccc1-c1cc(C(=O)NCc2cc(C(F)(F)F)cc(C(F)(F)F)c2)[nH]n1,-3.12%
15,COC(=O)[C@@]12C[C@@H](CC(=O)NCc3cccc(C(F)(F)F)c3)C(=O)N(Cc3ccco3)C1=CCC(C)(C)C2,-1.12%
16,CCOC(=O)/C=c1\s/c(=C\c2ccccc2OC)c(=O)n1CC(=O)N1CCOCC1,-6.89%
17,CC(C)[C@H](NC(=O)c1ccccc1F)C(=O)Nc1cccc(S(=O)(=O)N2CCOCC2)c1,0.136%
18,COc1cccc(-c2cc3nc(NCc4ccccc4OC)n(C)c(=O)c3s2)c1,21.3%
19,Cc1cc(Br)cn2c(Cc3ccccc3C(F)(F)F)c(C3CCCCC3)nc12,10.4%
20,CCCCC[C@H](C)N1C[C@@H](COCc2ccccc2)Oc2cc(N3CC[C@@H](N(C)C)C3)ccc2S1(=O)=O,27.1%
